Experimental data from the supplement of paper PMC9337992.
± gives the standard deviation of the averaged measurements.

How the values were obtained:
Assay in all cases: cell proliferation (confluence) relative to DMSO control; higher = less growth inhibition
Conditions in all cases: 5 uM; 6 d
BT549 = test system: BT549
Outline: (§1)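 Triple-negative breast cancer cell lines were plated at 500 cells per well in 384-well plates. After the cells adhered, each epigenetic chemical probe, dissolved in DMSO, was added at a final 5 μM for 6 d. Confluency was imaged in an IncuCyte ZOOM (×10 objective, phase-contrast) and analysed with Incucyte 2016 software. Each plate held four replicate wells per compound plus DMSO wells, and confluence was normalised to DMSO control.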

CAL120 = test system: CAL120
Outline: as §1

HCC1143 = test system: HCC1143
Outline: as §1

HCC1395 = test system: HCC1395
Outline: as §1

HCC153 = test system: HCC153
Outline: as §1

HCC1806 = test system: HCC1806
Outline: as §1

HCC38 = test system: HCC38
Outline: as §1

HCC70 = test system: HCC70
Outline: as §1

Hs578-T = test system: Hs578-T
Outline: as §1

MB157 = test system: MB157
Outline: as §1

SUM149-PT = test system: SUM149-PT
Outline: as §1

SUM159-PT = test system: SUM159-PT
Outline: as §1

Compound	cell proliferation (BT549) [%]	cell proliferation (CAL120) [%]	cell proliferation (HCC1143) [%]	cell proliferation (HCC1395) [%]	cell proliferation (HCC153) [%]	cell proliferation (HCC1806) [%]	cell proliferation (HCC38) [%]	cell proliferation (HCC70) [%]	cell proliferation (Hs578-T) [%]	cell proliferation (MB157) [%]	cell proliferation (SUM149-PT) [%]	cell proliferation (SUM159-PT) [%]
CCC(=O)N1CCOc2c(cc(-c3ccc(OC)c(OC)c3)cc2OC[C@H]2CCCN(C)C2)C1	98 ± 1.1	98.2 ± 1.5	99.31 ± 0.35	99.981 ± 0.0043	65.2 ± 5.7	79 ± 6.8	99.89 ± 0.02	92.5 ± 7.2	97.28 ± 0.62	94.2 ± 4.5	29.9 ± 7.1	99.985 ± 0.014
O=C([C@@H](Cc1cccc(C(F)(F)F)c1)NS(=O)(=O)c1cc(F)c2c(c1)CCNC2)N1CCCC1	98.6 ± 1.6	97.2 ± 1.3	97.9 ± 1.8	99.978 ± 0.021	79.2 ± 12	86.9 ± 14	99.44 ± 0.59	96.1 ± 2.5	94.3 ± 4.3	82.3 ± 15	87.4 ± 7.1	99.992 ± 0.0088
COc1ccc(CCc2nc3cc(-c4c(C)noc4C)ccc3n2C[C@H](C)N2CCOCC2)cc1Cl	98.71 ± 0.76	99.636 ± 0.017	98.527 ± 0.086	99.941 ± 0.031	48.7 ± 1.4	82.67 ± 0.12	99.927 ± 0.017	99.75 ± 0.26	96.9 ± 1	90.6 ± 2.1	34.4 ± 3.4	99.994 ± 0.0041
CCCc1cc(C)[nH]c(=O)c1CNC(=O)c1cc(-c2ccnc(N3CCN(C)CC3)c2)cc2c1cnn2C(C)C	99.876 ± 0.081	94.6 ± 4	99.63 ± 0.27	99.992 ± 0.007	88.3 ± 2.3	99.64 ± 0.32	99.73 ± 0.33	97.6 ± 2.6	97.34 ± 0.48	95.1 ± 5.6	61.1 ± 10	99.976 ± 0.033
Cc1nnc2c3ccccc3c(N[C@@H](C)[C@H](c3ccccc3)N(C)C)nn12 [L-moses]	98.1 ± 1.5	99.22 ± 0.67	97.14 ± 0.68	99.898 ± 0.059	60.8 ± 6	81.2 ± 6.2	99.61 ± 0.29	96.2 ± 2.5	87 ± 19	98.5 ± 1.9	75.8 ± 11	99.952 ± 0.041
CNCCN1CCC(OCc2ccccc2)CC1	98.25 ± 0.81	97.25 ± 0.95	96.6 ± 1.6	99.984 ± 0.0095	60.3 ± 10	73.6 ± 7.1	99.63 ± 0.28	88.5 ± 12	97.85 ± 0.92	93.3 ± 5.4	72.8 ± 18	99.906 ± 0.052
COc1cc2c(cc1OCCCN1CCCC1)N=C(N)C21CCC1	99.32 ± 0.28	83.1 ± 6.3	95.6 ± 3.2	99.981 ± 0.027	80.7 ± 2.8	99.41 ± 0.36	98.89 ± 0.42	96.5 ± 3.6	92.3 ± 4.1	72.5 ± 12	78.6 ± 16	99.951 ± 0.031
O=C(c1ccc(C(=O)N2CCC(N3CCCC3)CC2)c(Nc2ccccc2)c1)N1CCC(N2CCCC2)CC1	99.63 ± 0.2	95.4 ± 2.1	99.64 ± 0.16	99.874 ± 0.068	89.5 ± 3.3	99.832 ± 0.085	99.81 ± 0.17	99.24 ± 0.6	98.8 ± 0.39	99.13 ± 0.32	89.4 ± 9.2	99.998 ± 0.0015
